Assay results: ChEMBL document CHEMBL4513216, “Probing the Open Global Health Chemical Diversity Library for Multistage-Active Starting Points for Next-Generation Antimalarials” (ACS Infect Dis, 2020)
Screen size: about 69,000 compounds; about 8,600 (12%) showed an effect of 50% or more. For the sample, strong results were picked, then their nearest neighbours and some compounds at random.

Each compound was assayed on Plasmodium berghei (assay: Screen against P. berghei liver stage (PbLuc), transformed with Luciferase, at 10uM). Conditions: tested at 10 uM.
Format: functional, HepG2

Row | SMILES | INHIBITION [%]
1 | Cc1cc(-c2n[nH]c3c2CN(S(=O)(=O)c2ccsc2)CC3)c(C)o1 | 54.4
2 | Cc1nc(CN2CCO[C@H]3[C@@H](OCc4ccccn4)CC[C@@H]32)cs1 | 40.4
3 | Cn1cc(CN2C[C@H]3CCC[C@@H](CNc4nccn4C)[C@H]3C2)cn1 | 23.1
4 | Cc1ncsc1CN1C[C@@H]2COC[C@]2(C(=O)NCc2cccnc2)C1 | 42.1
5 | CN(CC(=O)N(C)C1CC1)C1CCN(c2ccc(Cl)cc2)CC1 | 29
6 | Cc1ccc(N2CCC3(CC2)CCN(C2CCOC2)CC3)nn1 (configuration not stated) | 8.85
7 | CN1C(=O)C[C@@H]2[C@@H]1CCN2S(=O)(=O)Cc1ccccc1 | 26.8
8 | CCCC1(CO)CCCN(c2ncnc3c2c(C)nn3C)C1 (configuration not stated) | 25.9
9 | Cc1nccc(N2C[C@@H](CN3CCCC3)[C@@H](CO)C2)n1 | 13
10 | CCNC(=O)C(C)NC(=O)c1cnc(-c2ccc(C)cc2C)s1 (configuration not stated) | 50.5
11 | COc1ccc(F)cc1C(=O)C1CCCN(Cc2cnc(C)s2)C1 (configuration not stated) | 47.2
12 | Cc1cc(C)n(CCC2CC(=O)Nc3cc4[nH]ncc4cc32)n1 (configuration not stated) | 0.991
13 | Cc1ncsc1C(=O)NCCNC(=O)Cc1cccc(F)c1 | -89.6
14 | Cc1nn(C)c(Cl)c1C1CCCN1C(=O)c1cccc(C#N)c1 (configuration not stated) | -38.7
15 | COc1ncccc1C(=O)N1CC(c2nc(-c3ccccn3)no2)C1 | 33.5
16 | O=C(Cn1cc(-c2ccccc2)ncc1=O)Nc1nc(C2CC2)n[nH]1 | 33.7
17 | CN1CCN(c2cnn(CCn3cccn3)c(=O)c2)CC1 | 57.3
18 | O=C(NCc1nncn1C1CC1)c1ccccc1OCC1CC1 | 25.6
19 | CN1CCOCC12CCN(c1nncs1)CC2 | -7.24
20 | O=C([C@@H]1CCO[C@@H]2CCN(CC3CC3)C[C@H]21)N1CCCCO1 | 61.5
21 | O=c1[nH]c(N2CCOCC2)nc2c1CN(Cc1cccnc1)CC2 | -4.51
22 | COCCC(=O)N1CCCC2(CCCN2Cc2ccccc2F)C1 (configuration not stated) | 19.5
23 | CN(C)CC1(O)CCN(C(=O)c2ccc(-n3cccn3)cc2Cl)C1 (configuration not stated) | 36.6

Row | SMILES | INHIBITION [%]
24 | CN(C)c1cc(C2CCCN(S(=O)(=O)c3cn(C)cn3)C2)ccn1 (configuration not stated) | -44.2
25 | Cc1cc(N2CCOC(c3ccc(C(N)=O)cn3)C2)ncn1 (configuration not stated) | 36.9
26 | Cc1ccc(CN2Cc3nnn(C)c3C(COCC3CC3)C2)o1 (configuration not stated) | -14.7
27 | O=C(NCc1csc(Br)c1)N1CCC(O)CC1 | -0.822
28 | CCN1CC[C@@]2(C(=O)N(C)C)CCN(S(=O)(=O)c3ccccc3)CC[C@@H]12 | -89.8
29 | O=C(O)C1(Cc2ccc(-c3cccs3)cc2)CCNC1 (configuration not stated) | 35.55
30 | C=C(C)CN1CCN(Cc2cnc(-c3ccccc3C)nc2)CC1 | 9.93
31 | CCN1CCCC(C)(C(=O)NCc2nnnn2-c2ccccc2)C1 (configuration not stated) | -1.7
32 | c1cncc(C2COC3(CCN(Cc4cccs4)CC3)C2)c1 (configuration not stated) | 0.618
33 | C=C(C)CN(CC)C(=O)CN(C)C1CCc2ccccc21 (configuration not stated) | -2.725
34 | CN1CCN(C(=O)[C@@H]2C[C@@H]3CCN(c4cccc(F)c4)C[C@H]3O2)CC1 | 23.3
35 | CCCN1CCCn2c(nc(CNC(=O)c3nccn3C)cc2=O)C1 | 66.8
36 | CCN(CCCc1ccccc1)CC1(C)Cc2c(N)nc(N)nc2O1 (configuration not stated) | 26.8
37 | CN1CCN(CCOc2ccc(NC(=O)c3cnc[nH]3)cc2)CC1 | 1.04
38 | FC(F)(F)Oc1cccc(CNCc2ccc(-n3cncn3)nc2)c1 | 20.9
39 | Cc1cccc2c1OCCCC2NCc1nnc2n1CCCCC2 (configuration not stated) | 86.8
40 | COCC1CN(Cc2ccc(OC)cc2)Cc2nn(C)cc21 (configuration not stated) | 93.3
41 | CCOCCN1CCN(CCC(=O)N2CCCCC2)CC1C (configuration not stated) | -10.1
42 | O=C(N[C@@H]1CN(Cc2ccco2)[C@@H]2CCCO[C@@H]21)c1cscn1 | 8.6
43 | O=C(c1cc(-c2cccnc2)[nH]n1)N1CCCC(Cc2ccccn2)C1 (configuration not stated) | -12.76
44 | CN(C)CC(=O)N1CCCCC1c1nc(N)ncc1-c1ccccc1 (configuration not stated) | 12.3
45 | O=C(c1ccncc1)N1CCC(c2nc(O)cc(-c3ccncc3)n2)C1 (configuration not stated) | 48.3
46 | CS(=O)(=O)c1ccccc1NCc1ccc(Cn2ccnc2)cc1 | 52

Row | SMILES | INHIBITION [%]
47 | CN(C)C[C@H]1OC[C@@H]2CN(C(=O)NCc3cccc(F)c3)CC[C@@H]21 | 24.9
48 | Cc1cccc(CC2CCCN(C(=O)Cc3csc(C)n3)C2)n1 (configuration not stated) | -8.12
49 | Cc1ccccc1-n1cc(CNC(=O)CC2C(=O)NCCN2C)cn1 (configuration not stated) | 4.68
50 | Cc1ccc(CN(C)C(=O)CN2CCCC(Cn3cncn3)C2)cc1 (configuration not stated) | 51.1
51 | CCc1nc(C2CCCN2C(=O)c2ccc3c(c2)nc(C)n3C)no1 (configuration not stated) | -8.3
52 | CCOCc1cnc2n1CCN(Cc1cccs1)C2C (configuration not stated) | -10.5
53 | CCOc1nnc(CN(C)C2CCCN(c3ccc(C)nn3)C2)s1 (configuration not stated) | 46.7
54 | CC(C)(C)OC(=O)N1CCC(C(=O)NCc2ccccc2)C1 (configuration not stated) | -10.3
55 | Cc1ccsc1CN(C)Cc1ncccc1C(=O)O | 68.3
56 | CC(C)n1cc(CN2CCCN(C(=O)c3cccn3C)CC2)cn1 | 34.6
57 | CO[C@@H]1CCN(c2nnc(C)s2)C[C@@H]1Cc1cccc(C)c1 | 2.41
58 | CCCn1cc(-c2ccnc(NC3CCc4ccccc43)n2)c(C)n1 (configuration not stated) | 82.2
59 | CCC1(CO)CCCN(C(=O)c2cc(COc3ccccc3F)[nH]n2)C1 (configuration not stated) | -39.3
60 | Cc1ccc(CN2CCc3[nH]nc(C(=O)N(C)C)c3C2)o1 | 6.27
61 | CSc1[nH]c(=O)c(C(=O)N2CCCC2C2CCCC2)cc1C#N (configuration not stated) | 0.672
62 | CCOc1ccc(C(=O)Nc2c(C)nc3cccc(C)n3c2=O)cc1 | -14.7
63 | CCCN1CCC(c2nc3ccc(NCc4ccccc4)cn3n2)CC1 | 61.1
64 | Cn1c2c(ccc1=O)CC(NS(C)(=O)=O)CC2 (configuration not stated) | 45.5
65 | CC(NCc1cccn1C)c1noc(-c2ccc(Cl)cc2)n1 (configuration not stated) | -1.15
66 | Cc1nc(CN2CCc3ncnc(C)c3CC2)cs1 | 56.3
67 | Cc1ncnc(NC(CC(C)(C)C)c2cccnc2)c1C (configuration not stated) | 40.3
68 | CNC(=O)c1c[nH]nc1C1CCCN1c1ncccn1 (configuration not stated) | 23.9
69 | CCSc1ccc(C(C)NC(=O)CNS(C)(=O)=O)cc1 (configuration not stated) | 51.7

Row | SMILES | INHIBITION [%]
70 | C1CC(CN2CCOCC3(CCN(C4CCOCC4)C3)C2)CCO1 (configuration not stated) | 40.9
71 | Nc1nc2c(s1)C(c1c(F)cccc1Cl)CC(=O)N2 (configuration not stated) | 30
72 | CC(=O)N1CCC(Cc2cnc(-c3c(C)nn(C)c3C)cn2)C1 (configuration not stated) | 33.5
73 | CCOCC(O)CN1CCN(C(=O)c2cc(Cl)ccc2F)CC1 (configuration not stated) | -18
74 | CC(=O)NCC(=O)N1Cc2cnc(CC(C)C)nc2C1 | 60.3
75 | CCn1ccnc1CN1CCCC(CO)(Cc2cccc(OC)c2)C1 (configuration not stated) | 23.7
76 | CCc1nnc(CN(C)c2nccc(CCC(F)(F)F)n2)o1 | 59.3
77 | COc1cccc(CN2CC[C@H](c3nnc(-c4ccco4)o3)C2)c1 | -26.1
78 | CCN(CC)Cc1ccc(C(=O)N2CCCCC2Cn2cccn2)o1 (configuration not stated) | 19.5
79 | CN(C)C(=O)N1CCN(c2ccc(Cl)nn2)C(=O)C1 | 16.8
80 | CCCOc1cc(CNC(=O)Nc2ccccn2)ccn1 | 3.87
81 | CC(C)C(=O)Nc1cc(C(C)(C)C)nn1-c1ccccn1 | -6.94
82 | Cn1cnc2c1C(COCc1ccccc1)N(Cc1ccncc1)CC2 (configuration not stated) | 15.9
83 | Cn1cc(N2CC3(CCN(Cc4ccccc4)CC3)OCC2=O)cn1 | 14.1
84 | COCCC(=O)NC(C)(C(N)=O)c1cccc(Cl)c1 (configuration not stated) | 26.4
85 | Cc1ccc(CNC(=O)c2nc3c(n2C)CCN(c2ncccn2)C3)o1 | 48.4
86 | CCN(CC1CN(Cc2cccc(C#N)c2)CCO1)c1cccnn1 (configuration not stated) | 58.5
87 | CN(Cc1ccsc1)C(=O)CN1CCCC1Cn1cccn1 (configuration not stated) | 63.9
88 | Cc1cccc(NC(=O)c2sc(C)nc2C)n1 | -9.57
89 | O=C(NC1COC2(CCN(Cc3cccs3)CC2)C1)c1ccccn1 (configuration not stated) | 20.9
90 | CC1CCN(C(=O)[C@H]2C[C@@H]3CCN(CC4CCOCC4)C[C@@H]3O2)CC1 | 24.9
91 | O=C(NCCc1nccs1)c1cn(CCN2CCNCC2)nn1 | -45
92 | COc1ccc(F)cc1-n1cnc(CCNC(C)=O)c1 | 35.1

Row | SMILES | INHIBITION [%]
93 | COCC(=O)NC1CC2(CCN(CCO)CC2)c2ccccc21 (configuration not stated) | 33.1
94 | CC(O)(CN1CCC(O)CC1)c1cccc(C(F)(F)F)c1 (configuration not stated) | -37.7
95 | c1csc(CN2Cc3nc(CN4CCCC4)oc3C2)c1 | 33.5
96 | COCCN1CCCn2c(nc(Cn3cncn3)cc2=O)C1 | 13.6
97 | O=C(CC1CCC2(CC1)CCN(Cc1cccnc1)CC2)N1CC=CC1 | -4.32
98 | CC(=O)N1N=C(c2cccs2)OC1C(=O)Nc1ccccc1 (configuration not stated) | -4.32
99 | CCn1ccnc1CN1CCCC(CO)(Cc2cccc(Cl)c2)C1 (configuration not stated) | 79.3
100 | COCCN1CCC(CNC(=O)Nc2ccc(F)c(Cl)c2)C1 (configuration not stated) | 7.44
101 | Cn1ccnc1NC[C@@H]1CCC[C@@H]2CN(Cc3nccs3)C[C@@H]21 | 29
102 | CC(C)n1[nH]c(=O)c2c1NC(=O)CSC2C1CCCCC1 (configuration not stated) | 62.5
103 | CCc1ccc(S(=O)(=O)Nc2ccc(F)cc2C(=O)O)s1 | 5.605
104 | O=C(NCC1CCCCC1)N1C[C@@H]2C[C@H](C(=O)N3CCOCC3)[C@H](C1)O2 | 22.2
105 | COCC(=O)N1CC[C@H]2C[C@H](C)O[C@@H]2C1 | 38.1
106 | NC(=O)c1cc(C2CCCN(CCc3ccccn3)C2)n[nH]1 (configuration not stated) | 28.7
107 | Cc1cccc(S(=O)(=O)N2CCC3(CC2)CC(N(C)C)CO3)c1 (configuration not stated) | 72
108 | COc1ccccc1COCC(O)CN(C)Cc1cccc(Cl)c1 (configuration not stated) | 24.6
109 | c1cnc(N2C[C@@H]3COC[C@]3(COCC3CCCC3)C2)nc1 | 15.4
110 | CCn1nc(C)cc1C(=O)N1C[C@@H](CN(C)C)[C@@H](CO)C1 | 38.7
111 | O=C(CC1[C@H]2CN(C(=O)CO)C[C@@H]12)Nc1cccnc1 (some centres not stated) | 42.6
112 | Cc1ccnc(NC(=O)c2[nH]nc(C(C)C)c2Br)c1 | 65
